Results as given in PubChem BioAssay.
Results filed as inconclusive are left out. Activity calls are given as the source filed them.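 How the source made its calls, unless noted: active means inhibition above the screen-wide mean plus 3 SD, about 51%; inactive means the rest.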

Columns and labels:
[1] = rapamycin-like changes in RPL19A-GFP expression – cell-based, S. cerevisiae, multiplex flow cytometry, primary screen (AID 1862; in the data active means percent of DMSO control GFP below about 86%;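 further: lower values mimic rapamycin by blocking the RPL19A rise seen in DMSO cells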); settings: S. cerevisiae RPL19A-GFP strain, flow cytometry fluorescence, 3 h; at 10 µM; stronger effect = lower value
[2] = TOR pathway GLN3 branch reporter MEP2-GFP changes – S. cerevisiae, multiplex flow cytometry, primary screen (AID 1867;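 active means GFP response, as percent of the DMSO control, above the screen-wide mean plus 3 SD, about 139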;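 further: median GFP channel fluorescence of barcode-gated MEP2-GFP cells measured by flow cytometry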); settings: S. cerevisiae MEP2-GFP strain, 3 h, at 10 µM, stronger effect = higher value, 100% means same as DMSO wells
[3] = TOR pathway RTG branch CIT2 reporter changes – S. cerevisiae, GFP fusion, multiplex flow cytometry, primary screen (AID 1870;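 active means percent response above a set limit, the screen-wide mean plus 3 SD, cut at about 130% in these data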;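 further: barcoded CIT2-GFP strain pooled with four other GFP strains with rapamycin as positive control; median GFP fluorescence per well over plate mean of DMSO wells so 100% = DMSO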); settings: S. cerevisiae CIT2-GFP expression, 3 h, at 10 µM, stronger effect = higher value
[4] = TOR pathway LAP4-GFP level changes – S. cerevisiae, multiplex flow cytometry, primary screen (AID 1873;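 active means GFP signal, as percent of the solvent control, above the screen mean plus 3 SD, about 149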); settings: S. cerevisiae LAP4-GFP expression, 3 h, at 10 µM, stronger effect = higher value
[5] = yeast AGP1-GFP level changes, GLN3 branch – cell-based, multiplex flow cytometry, S. cerevisiae, primary screen (AID 1887;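 active means GFP signal above the screen-wide mean plus 3 SD, that is over about 124.5% of the solvent control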;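 further: AGP1-GFP fusion strain of S. cerevisiae within a five-strain barcoded multiplex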); settings: 3 h, at 10 µM, stronger effect = higher value
[6] = reduced mouse 2C T cell binding to pMHC/ICAM-1 vesicles – MLPCN validation set, flow cytometry, LFA-1/ICAM-1 modulator project, pilot screen (AID 2523;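 active means response below a set limit, under 55% cells CD8-positive and vesicle-bound, and CD8 cells' 90th-percentile brightness under 279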;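 on vesicle binding response: mean PE anti-B7-1 fluorescence of CD8+ cells relative to row control; 100% = QL9-loaded vesicles with DMSO vehicle in the same plate row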); settings: 2C mouse CD8+ T cells, at 7 µM, stronger effect = lower value; double positive events: measured here: CD8+/vesicle+ event percentage
[7] = molecular target: Integrin beta-1 (Homo sapiens) + Integrin alpha-4 (Homo sapiens) (UniProt P13612+P05556); assay: alpha4beta1 integrin LIBS antibody binding reduction – U937 cells, HUTS-21 mAb, flow cytometry, validation set, VLA-4 allosteric modulator project, pilot screen (AID 2674;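 active means inhibition above 50%, about 3 SD of the validation set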;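 further: antibody binding induced by the VLA-4 ligand LDV present at three times its Kd; 0% = LDV ligand with antibody and no compound and 100% = antibody without LDV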); settings: HUTS-21 LIBS mAb binding, at 6.7 µM, stronger effect = higher value, binding induced by LDV ligand
[8] = calorie-restriction mimetic ROS inhibitors, yeast – validation compound set, pilot screen (AID 2706;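 active means superoxide response below 65% of plate, a cut near 3 SD across the whole screen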;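 further: yeast exposed to compound for one week at 30 degrees C before staining; 100% = mean of all compound wells on the same plate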); settings: S. cerevisiae aging, superoxide DHE fluorescence; at 10 µM; stronger effect = lower value
[9] = molecular target: Beta-adrenergic receptor kinase 1 (Homo sapiens) (UniProt P25098); assay: GRK2 binders displacing RNA aptamer, biochemical, validation, human GRK2, bead flow cytometry (AID 488806;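 active means aptamer binding inhibition above 30%, about 3 SD of noise from non-fluorescent compounds; inactive means inhibition at or below 30%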); settings: bead-bound GRK2, FAM-aptamer displacement, at 10 µM, stronger effect = higher value
[10] = molecular target: Beta-2 adrenergic receptor (Homo sapiens) (UniProt P07550); assay: agonist-induced loss of surface beta2AR – cell-based, FAP fluorogen, flow cytometry, validation set, pilot screen (AID 504459;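 active means percent response above 42, roughly 3 SD of non-fluorescent test compounds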;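 further: agonist-driven loss of surface beta2AR via internalization measured by FAP dye flow cytometry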); settings: Am2.2-beta2AR cells, at 10 µM, stronger effect = higher value
[11] = molecular target: AP-2 complex subunit beta (Homo sapiens) (UniProt P63010); assay: beta-arrestin/AP2 interaction blockers – biochemical, validation set, GST-AP2 beads, flow cytometry, pilot screen (AID 504541;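 active means inhibition above 54%, about 3 SD of non-fluorescent compounds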;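 further: AP2 carries R879A mutation and is captured from E. coli lysate; bead-bound FITC arrestin peptide fluorescence measuring arrestin peptide binding to AP2; 0% = DMSO wells and 100% = excess unlabeled arrestin peptide control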); settings: FITC arrestin peptide, at 10 µM, stronger effect = higher value, AP2 beta2 appendage fragment, R879A mutant
[12] = cytosolic pH regulators acting via V-ATPase – S. cerevisiae, pHLuorin, HTS validation (AID 504600; in the data active means response above about 15%;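 further: plate controls were DMSO for no effect and reference compound for full effect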); settings: V-ATPase proton transport, at 10 µM, stronger effect = higher value
[13] = tested on: anti-desmoglein-3 scFv antibody binding to human DSG3; assay: blockers of pathogenic pemphigus antibody–desmoglein-3 binding – biochemical, validation compound set, bead-based, flow cytometry, pilot screen (AID 588368;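 active means binding below the plate cutoff, the plate median minus 3 SD, with a reading above zero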;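 further: signal is the median channel fluorescence of bead-bound GFP antibody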); settings: Protein G beads, DSG3-Fc, scFv-GFP binding, at 10 µM, stronger effect = lower value
[14] = Nile Red efflux blockade in pump-expressing yeast – validation compound set, multiplex, phenotypic, pilot screen (AID 588506;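 active means efflux inhibition above 0.42, the validation set average plus 4 SD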;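 further: Nile Red retained in cells so higher fluorescence means more efflux inhibition; 0 = negative control wells and 1 = enniatin B 25 µM full block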); settings: S. cerevisiae pump-expressing triplex, Nile Red efflux flow cytometry; at 10 µM; stronger effect = higher value; the pumps come from Candida albicans
[15] = molecular target: ATP-binding cassette sub-family B member 6 (Homo sapiens) (UniProt Q9NP58); assay: blockers of ABCB6-driven porphyrin uptake – K562-ABCB6 cells, flow cytometry, validation set, pilot screen (AID 588550); settings: K562-ABCB6 porphyrin accumulation, 1 h, at 10 µM, stronger effect = higher value;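 further: 0% = DMSO wells and 100% = benzethonium chloride 70 µM positive control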
[16] = AML differentiation inducers, ER-HoxA9 marrow cells – cell-based, GFP/MAC1 double positive, flow cytometry, validation set, primary screen (AID 588685;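 active means differentiation response of at least 50%, scaled between solvent and reference control, from cells with both markers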;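 further: compound exposure lasts four days before antibody staining and flow analysis; 0% = DMSO wells and 100% = 5 µM fulvestrant positive control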); settings: stronger effect = higher value, normalized: vehicle 0, fulvestrant 100

Chain of Beta-adrenergic receptor kinase 1 (Homo sapiens) (P25098 whole entry, looked up): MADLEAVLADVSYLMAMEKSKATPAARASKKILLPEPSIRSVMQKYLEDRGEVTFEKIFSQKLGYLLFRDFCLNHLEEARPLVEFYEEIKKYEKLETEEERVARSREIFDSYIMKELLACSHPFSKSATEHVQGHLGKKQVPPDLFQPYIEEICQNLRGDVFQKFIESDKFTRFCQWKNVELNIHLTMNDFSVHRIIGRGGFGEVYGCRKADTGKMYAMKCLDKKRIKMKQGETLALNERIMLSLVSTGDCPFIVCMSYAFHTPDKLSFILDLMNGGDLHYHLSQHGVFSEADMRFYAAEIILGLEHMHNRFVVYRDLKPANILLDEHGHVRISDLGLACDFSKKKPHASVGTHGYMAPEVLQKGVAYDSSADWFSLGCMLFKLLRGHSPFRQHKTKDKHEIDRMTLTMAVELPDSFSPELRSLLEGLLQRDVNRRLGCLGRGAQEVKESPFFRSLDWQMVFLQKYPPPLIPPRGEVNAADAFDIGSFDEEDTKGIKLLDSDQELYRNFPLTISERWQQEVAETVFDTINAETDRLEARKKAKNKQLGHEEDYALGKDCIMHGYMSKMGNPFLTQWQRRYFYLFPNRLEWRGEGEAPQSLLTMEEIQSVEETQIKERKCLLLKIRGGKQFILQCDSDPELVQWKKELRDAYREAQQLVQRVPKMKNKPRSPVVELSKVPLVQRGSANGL
Chain of Beta-2 adrenergic receptor (Homo sapiens) (P07550 whole entry, looked up): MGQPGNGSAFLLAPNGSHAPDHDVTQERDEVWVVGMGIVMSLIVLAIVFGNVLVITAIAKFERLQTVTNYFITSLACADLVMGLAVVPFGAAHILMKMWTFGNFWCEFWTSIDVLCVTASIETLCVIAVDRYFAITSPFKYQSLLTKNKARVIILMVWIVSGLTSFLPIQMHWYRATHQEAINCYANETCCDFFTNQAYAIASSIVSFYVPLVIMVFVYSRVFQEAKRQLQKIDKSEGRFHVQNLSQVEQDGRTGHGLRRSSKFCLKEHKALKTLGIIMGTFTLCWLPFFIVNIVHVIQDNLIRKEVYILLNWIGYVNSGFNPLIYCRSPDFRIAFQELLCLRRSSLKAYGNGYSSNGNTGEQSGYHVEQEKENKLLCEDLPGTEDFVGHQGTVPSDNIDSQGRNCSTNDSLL
Chain of ATP-binding cassette sub-family B member 6 (Homo sapiens) (Q9NP58 whole entry, looked up): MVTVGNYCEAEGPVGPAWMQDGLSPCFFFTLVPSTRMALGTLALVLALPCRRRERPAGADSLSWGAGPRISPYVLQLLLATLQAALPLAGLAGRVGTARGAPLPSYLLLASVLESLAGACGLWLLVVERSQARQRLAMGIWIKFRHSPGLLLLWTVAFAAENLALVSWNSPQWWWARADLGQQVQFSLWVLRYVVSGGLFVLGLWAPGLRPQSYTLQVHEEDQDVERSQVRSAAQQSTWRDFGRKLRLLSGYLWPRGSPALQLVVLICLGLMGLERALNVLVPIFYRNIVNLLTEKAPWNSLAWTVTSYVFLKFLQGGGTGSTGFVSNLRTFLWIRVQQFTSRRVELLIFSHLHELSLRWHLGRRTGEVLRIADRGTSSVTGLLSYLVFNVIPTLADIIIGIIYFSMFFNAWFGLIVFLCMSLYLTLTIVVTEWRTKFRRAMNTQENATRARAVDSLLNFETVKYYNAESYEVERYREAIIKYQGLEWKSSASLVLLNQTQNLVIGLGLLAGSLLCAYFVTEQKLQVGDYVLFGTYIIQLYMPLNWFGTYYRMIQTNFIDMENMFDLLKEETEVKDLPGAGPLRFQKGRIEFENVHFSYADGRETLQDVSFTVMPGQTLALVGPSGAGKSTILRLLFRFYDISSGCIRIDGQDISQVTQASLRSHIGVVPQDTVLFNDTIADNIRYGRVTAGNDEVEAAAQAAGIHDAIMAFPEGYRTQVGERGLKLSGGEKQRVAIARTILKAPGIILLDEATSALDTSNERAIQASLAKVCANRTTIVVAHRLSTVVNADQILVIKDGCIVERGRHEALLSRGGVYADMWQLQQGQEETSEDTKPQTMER
Chain of AP-2 complex subunit beta (Homo sapiens) (P63010 whole entry, looked up, the tested form may be a part, one chain of several): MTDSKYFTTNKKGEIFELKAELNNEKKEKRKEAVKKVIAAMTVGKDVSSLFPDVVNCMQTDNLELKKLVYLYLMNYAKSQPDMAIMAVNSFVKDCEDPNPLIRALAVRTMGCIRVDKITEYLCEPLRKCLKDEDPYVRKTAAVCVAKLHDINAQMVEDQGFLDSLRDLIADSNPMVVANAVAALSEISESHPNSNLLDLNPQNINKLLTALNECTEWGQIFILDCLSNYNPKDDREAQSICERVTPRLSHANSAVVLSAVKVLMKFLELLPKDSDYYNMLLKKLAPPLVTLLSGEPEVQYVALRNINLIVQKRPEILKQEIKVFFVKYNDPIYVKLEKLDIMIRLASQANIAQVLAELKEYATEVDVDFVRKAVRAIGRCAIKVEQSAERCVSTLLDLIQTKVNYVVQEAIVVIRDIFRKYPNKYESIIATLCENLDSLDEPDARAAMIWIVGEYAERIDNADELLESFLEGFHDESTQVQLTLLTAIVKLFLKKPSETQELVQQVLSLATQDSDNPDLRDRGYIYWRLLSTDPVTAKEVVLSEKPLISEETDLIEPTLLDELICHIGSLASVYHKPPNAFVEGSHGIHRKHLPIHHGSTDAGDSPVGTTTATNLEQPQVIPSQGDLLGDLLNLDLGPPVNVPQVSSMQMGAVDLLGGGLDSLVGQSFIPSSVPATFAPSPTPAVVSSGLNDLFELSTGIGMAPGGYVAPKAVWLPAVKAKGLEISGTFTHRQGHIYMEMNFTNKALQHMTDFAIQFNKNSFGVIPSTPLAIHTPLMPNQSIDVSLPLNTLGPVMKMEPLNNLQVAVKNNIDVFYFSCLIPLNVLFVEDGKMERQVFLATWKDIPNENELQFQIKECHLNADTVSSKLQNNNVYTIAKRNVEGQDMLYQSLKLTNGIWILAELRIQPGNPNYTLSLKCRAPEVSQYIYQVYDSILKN
Chain of Integrin beta-1 (Homo sapiens) + Integrin alpha-4 (Homo sapiens) (P05556 whole entry, looked up): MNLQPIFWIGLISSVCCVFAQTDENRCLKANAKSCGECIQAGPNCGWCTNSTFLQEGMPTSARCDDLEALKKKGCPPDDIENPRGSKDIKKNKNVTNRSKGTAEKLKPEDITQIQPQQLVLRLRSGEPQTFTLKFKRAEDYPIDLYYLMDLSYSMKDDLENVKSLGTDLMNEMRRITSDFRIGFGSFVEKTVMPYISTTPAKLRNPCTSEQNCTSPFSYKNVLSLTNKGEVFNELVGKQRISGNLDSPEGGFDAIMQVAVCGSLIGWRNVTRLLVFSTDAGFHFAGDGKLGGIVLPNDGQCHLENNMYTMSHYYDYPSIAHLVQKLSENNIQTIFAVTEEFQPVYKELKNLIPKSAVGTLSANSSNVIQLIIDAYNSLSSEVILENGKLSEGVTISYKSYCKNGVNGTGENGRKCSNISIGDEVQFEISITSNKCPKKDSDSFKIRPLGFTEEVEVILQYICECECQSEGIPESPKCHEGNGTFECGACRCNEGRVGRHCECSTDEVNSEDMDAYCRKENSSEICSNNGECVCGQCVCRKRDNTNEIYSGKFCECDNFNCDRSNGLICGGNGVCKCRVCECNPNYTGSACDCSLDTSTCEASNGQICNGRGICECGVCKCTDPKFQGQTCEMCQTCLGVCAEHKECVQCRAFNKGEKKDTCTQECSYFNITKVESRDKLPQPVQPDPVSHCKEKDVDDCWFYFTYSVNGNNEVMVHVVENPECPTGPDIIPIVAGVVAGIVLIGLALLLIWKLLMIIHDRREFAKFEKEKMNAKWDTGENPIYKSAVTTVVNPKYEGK
Chain of Integrin beta-1 (Homo sapiens) + Integrin alpha-4 (Homo sapiens) (P13612 whole entry, looked up): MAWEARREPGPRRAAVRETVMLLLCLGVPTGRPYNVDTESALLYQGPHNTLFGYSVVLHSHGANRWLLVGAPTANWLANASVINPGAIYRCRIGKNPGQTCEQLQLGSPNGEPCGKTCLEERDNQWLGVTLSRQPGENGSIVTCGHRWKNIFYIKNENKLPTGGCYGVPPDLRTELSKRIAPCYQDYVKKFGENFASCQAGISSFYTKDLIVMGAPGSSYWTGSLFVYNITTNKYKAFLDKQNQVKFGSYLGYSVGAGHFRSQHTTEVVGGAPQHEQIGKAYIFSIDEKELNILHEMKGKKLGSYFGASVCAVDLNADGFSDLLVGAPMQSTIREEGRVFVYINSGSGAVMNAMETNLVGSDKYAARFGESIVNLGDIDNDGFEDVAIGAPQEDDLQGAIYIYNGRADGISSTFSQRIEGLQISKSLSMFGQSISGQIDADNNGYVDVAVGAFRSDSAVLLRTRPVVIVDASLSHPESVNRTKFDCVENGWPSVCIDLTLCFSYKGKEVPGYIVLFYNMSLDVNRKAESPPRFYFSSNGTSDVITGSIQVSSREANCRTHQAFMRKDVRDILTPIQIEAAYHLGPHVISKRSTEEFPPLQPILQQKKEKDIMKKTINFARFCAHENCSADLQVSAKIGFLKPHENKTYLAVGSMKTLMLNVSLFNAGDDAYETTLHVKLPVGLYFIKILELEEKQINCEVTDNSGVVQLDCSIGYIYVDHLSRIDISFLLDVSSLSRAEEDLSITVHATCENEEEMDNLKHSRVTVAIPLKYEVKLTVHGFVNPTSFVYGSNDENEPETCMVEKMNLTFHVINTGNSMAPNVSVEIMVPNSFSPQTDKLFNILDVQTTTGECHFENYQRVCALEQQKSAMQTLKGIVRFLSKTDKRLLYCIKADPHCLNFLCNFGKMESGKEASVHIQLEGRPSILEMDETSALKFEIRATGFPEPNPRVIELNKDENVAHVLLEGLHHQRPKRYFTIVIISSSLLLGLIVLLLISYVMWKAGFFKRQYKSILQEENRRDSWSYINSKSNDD

C=C(C)Cn1c(NCCOC)nc2c1c(=O)[nH]c(=O)n2C
64.5%: double positive events [6]
inactive: percent of DMSO control GFP [1] 103% | GFP response vs DMSO [2] 112% | percent response of DMSO control [3] 104% | GFP response vs DMSO [4] 96.6% | GFP response, % of DMSO [5] 98.8% | vesicle binding response [6] 327% | inhibition [7] -5.64% | superoxide response (% of plate) [8] 98.4% | aptamer binding inhibition [9] 3% | response [10] 3.03% | inhibition [11] -1.55% | response [12] -1.65% | binding (% of control) [13] 99.8% | efflux inhibition (fraction of control) [14] -0.07 | inhibition [15] -4% | differentiation response [16] 0.24%

Cc1cc(=O)oc2cc(OC(C)C(=O)NCC3CCCO3)ccc12 (stereo not given)
68.8%: double positive events [6]
inactive: percent of DMSO control GFP [1] 101% | GFP response vs DMSO [2] 99.6% | percent response of DMSO control [3] 104% | GFP response vs DMSO [4] 106% | GFP response, % of DMSO [5] 102% | vesicle binding response [6] 554% | inhibition [7] -14.1% | superoxide response (% of plate) [8] 91.7% | aptamer binding inhibition [9] 3% | response [10] -0.14% | inhibition [11] -3.92% | response [12] 0.04% | binding (% of control) [13] 96.8% | efflux inhibition (fraction of control) [14] -0.28 | inhibition [15] 5% | differentiation response [16] -7.2%

COc1cccc2c(=O)c(C/C=C(/C)Cl)c(C)[nH]c12
inactive: percent of DMSO control GFP [1] 107% | GFP response vs DMSO [2] 103% | percent response of DMSO control [3] 101% | GFP response vs DMSO [4] 131% | GFP response, % of DMSO [5] 108% | vesicle binding response [6] 6720% | inhibition [7] 6.4% | superoxide response (% of plate) [8] 107% | aptamer binding inhibition [9] 3% | response [10] 3.25% | inhibition [11] -8.34% | response [12] 3.49% | binding (% of control) [13] 95.7% | efflux inhibition (fraction of control) [14] 0.01 | inhibition [15] 3% | differentiation response [16] -16.8%
65.6%: double positive events [6]

COc1ccc2[nH]c3c(c2c1)CCNC3C1CC=C(C)CC1 (stereo not given)
inactive: percent of DMSO control GFP [1] 95.9% | GFP response vs DMSO [2] 128% | percent response of DMSO control [3] 104% | GFP response vs DMSO [4] 79.8% | GFP response, % of DMSO [5] 101% | vesicle binding response [6] 519% | inhibition [7] 7.43% | superoxide response (% of plate) [8] 111% | aptamer binding inhibition [9] -1% | response [10] 13.6% | inhibition [11] 2.43% | response [12] -0.18% | binding (% of control) [13] 113% | efflux inhibition (fraction of control) [14] 0.12 | inhibition [15] -1% | differentiation response [16] 0.82%
69%: double positive events [6]

COc1cc(NS(=O)(=O)c2ccc(N)cc2)nc(OC)n1
60.1%: double positive events [6]
inactive: percent of DMSO control GFP [1] 98.8% | GFP response vs DMSO [2] 102% | percent response of DMSO control [3] 105% | GFP response vs DMSO [4] 96.5% | GFP response, % of DMSO [5] 98.2% | vesicle binding response [6] 102% | inhibition [7] -1.74% | superoxide response (% of plate) [8] 113% | aptamer binding inhibition [9] 3% | response [10] 1.82% | inhibition [11] 18.1% | response [12] 0.53% | binding (% of control) [13] 96.4% | efflux inhibition (fraction of control) [14] 0.01 | inhibition [15] -1% | differentiation response [16] 14.9%

CC(C)C(=O)Nc1cccnc1
inactive: percent of DMSO control GFP [1] 103% | GFP response vs DMSO [2] 99.6% | percent response of DMSO control [3] 99.6% | GFP response vs DMSO [4] 115% | GFP response, % of DMSO [5] 106% | vesicle binding response [6] 294% | inhibition [7] 21.4% | superoxide response (% of plate) [8] 85.9% | aptamer binding inhibition [9] 4% | response [10] 0.35% | inhibition [11] -1.65% | response [12] 4.74% | binding (% of control) [13] 99.3% | efflux inhibition (fraction of control) [14] -0.13 | inhibition [15] -4% | differentiation response [16] 0%
68.8%: double positive events [6]

COc1cc(SC)ccc1C(=O)NC(C)C
58.7%: double positive events [6]
inactive: percent of DMSO control GFP [1] 102% | GFP response vs DMSO [2] 101% | percent response of DMSO control [3] 99.6% | GFP response vs DMSO [4] 101% | GFP response, % of DMSO [5] 94.9% | vesicle binding response [6] 171% | inhibition [7] -9.98% | superoxide response (% of plate) [8] 97.8% | aptamer binding inhibition [9] -1% | response [10] -0.58% | inhibition [11] -4.67% | response [12] 1.52% | binding (% of control) [13] 101% | efflux inhibition (fraction of control) [14] -0.13 | inhibition [15] 6% | differentiation response [16] -21.6%

COC(=O)CCC(=O)CN
62.2%: double positive events [6]
inactive: percent of DMSO control GFP [1] 102% | GFP response vs DMSO [2] 106% | percent response of DMSO control [3] 110% | GFP response vs DMSO [4] 118% | GFP response, % of DMSO [5] 113% | vesicle binding response [6] 148% | inhibition [7] -5.11% | superoxide response (% of plate) [8] 94% | aptamer binding inhibition [9] -3% | response [10] 1.35% | inhibition [11] 7.22% | response [12] -6.15% | binding (% of control) [13] 102% | efflux inhibition (fraction of control) [14] -0.11 | inhibition [15] 5% | differentiation response [16] 7.13%

CC12CN3CC(C)(CN(C1)C3c1ccc(Br)cc1O)C2 (stereo not given)
active: response [12] 19%
57.2%: double positive events [6]
inactive: percent of DMSO control GFP [1] 101% | GFP response vs DMSO [2] 108% | percent response of DMSO control [3] 108% | GFP response vs DMSO [4] 123% | GFP response, % of DMSO [5] 106% | vesicle binding response [6] 197% | inhibition [7] 6.55% | superoxide response (% of plate) [8] 127% | aptamer binding inhibition [9] -3% | response [10] -11.7% | inhibition [11] -45.4% | binding (% of control) [13] 103% | efflux inhibition (fraction of control) [14] 0.21 | inhibition [15] -1% | differentiation response [16] 2.89%

COc1ccc(CN2CCC(=O)NC2=O)cc1
inactive: percent of DMSO control GFP [1] 102% | GFP response vs DMSO [2] 105% | percent response of DMSO control [3] 97.7% | GFP response vs DMSO [4] 105% | GFP response, % of DMSO [5] 96.5% | vesicle binding response [6] 170% | inhibition [7] 3.67% | superoxide response (% of plate) [8] 101% | aptamer binding inhibition [9] -2% | response [10] -1.29% | inhibition [11] 33.2% | response [12] -0.38% | binding (% of control) [13] 81.3% | efflux inhibition (fraction of control) [14] 0.08 | inhibition [15] 2%
active: differentiation response [16] 116%
59.9%: double positive events [6]
